# PMC11062922 (Nature Chemical Biology, 2023)
# Read-outs that look alike come from different tables or passages of the source.
# How the values were obtained:
# [1] = system: CHEK1; details: read-out: apparent Kd, n = 1
# [2] = system: ERN1; details: read-out: apparent Kd, n = 1
substance,measurement,setting,value
Lestaurtinib,potency estimated from few doses,"[1]; compound concentrations:100 nM and 1000 nM (sheet 'Lestaurtinib' of Supplementary Table 1),run:Lestaurtinib_02601_R1,Plate:MR018",0.098 µM
same,potency estimated from few doses,"[1]; compound concentrations:100 nM and 1000 nM (sheet 'Lestaurtinib' of Supplementary Table 1),run:Lestaurtinib_02601_R3,Plate:MR018",0.0788 µM
same,potency estimated from few doses,"[1]; compound concentrations:100 nM and 1000 nM (sheet 'Lestaurtinib' of Supplementary Table 1),run:Lestaurtinib_02606_R1,Plate:MR019",0.0885 µM
same,potency estimated from few doses,"[1]; compound concentrations:100 nM and 1000 nM (sheet 'Lestaurtinib' of Supplementary Table 1),run:Lestaurtinib_02606_R2,Plate:MR019",0.0741 µM
same,potency estimated from few doses,"[1]; compound concentrations:100 nM and 1000 nM (sheet 'Lestaurtinib' of Supplementary Table 1),run:Lestaurtinib_02606_R3,Plate:MR019",0.097 µM
same,potency estimated from few doses,"[1]; compound concentrations:100 nM and 1000 nM (sheet 'Lestaurtinib' of Supplementary Table 1),run:Lestaurtinib_02624_R2,Plate:MR020",0.093 µM
same,potency estimated from few doses,"[1]; compound concentrations:100 nM and 1000 nM (sheet 'Lestaurtinib' of Supplementary Table 1),run:Lestaurtinib_02624_R3,Plate:MR020",0.079 µM
same,potency estimated from few doses,"[1]; compound concentrations:100 nM and 1000 nM (sheet 'Lestaurtinib' of Supplementary Table 1),run:Lestaurtinib_02724_R3,Plate:MR021",0.092 µM
same,potency estimated from few doses,"[1]; compound concentrations:100 nM and 1000 nM (sheet 'Lestaurtinib' of Supplementary Table 1),run:Lestaurtinib_02741_R1,Plate:MR023",0.088 µM
same,potency estimated from few doses,"[1]; compound concentrations:100 nM and 1000 nM (sheet 'Lestaurtinib' of Supplementary Table 1),run:Lestaurtinib_02748_R1,Plate:MR024",0.0695 µM
same,potency estimated from few doses,"[1]; compound concentrations:100 nM and 1000 nM (sheet 'Lestaurtinib' of Supplementary Table 1),run:Lestaurtinib_02748_R3,Plate:MR024",0.0801 µM
same,potency estimated from few doses,"[1]; compound concentrations:100 nM and 1000 nM (sheet 'Lestaurtinib' of Supplementary Table 1),run:Lestaurtinib_02752_R1,Plate:MR025",0.0755 µM
same,potency estimated from few doses,"[1]; compound concentrations:100 nM and 1000 nM (sheet 'Lestaurtinib' of Supplementary Table 1),run:Lestaurtinib_02765_R2,Plate:MR026",0.0987 µM
same,potency estimated from few doses,"[1]; compound concentrations:100 nM and 1000 nM (sheet 'Lestaurtinib' of Supplementary Table 1),run:Lestaurtinib_02765_R3,Plate:MR026",0.0755 µM
same,potency estimated from few doses,"[1]; compound concentrations:100 nM and 1000 nM (sheet 'Lestaurtinib' of Supplementary Table 1),run:Lestaurtinib_02766_R1,Plate:MR027",0.092 µM
same,potency estimated from few doses,"[1]; compound concentrations:100 nM and 1000 nM (sheet 'Lestaurtinib' of Supplementary Table 1),run:Lestaurtinib_02766_R2,Plate:MR027",0.0712 µM
same,potency estimated from few doses,"[1]; compound concentrations:100 nM and 1000 nM (sheet 'Lestaurtinib' of Supplementary Table 1),run:Lestaurtinib_02766_R3,Plate:MR027",0.0827 µM
same,potency estimated from few doses,"[1]; compound concentrations:100 nM and 1000 nM (sheet 'Lestaurtinib' of Supplementary Table 1),run:Lestaurtinib_02768_R1,Plate:MR028",0.0827 µM
same,potency estimated from few doses,"[1]; compound concentrations:100 nM and 1000 nM (sheet 'Lestaurtinib' of Supplementary Table 1),run:Lestaurtinib_02768_R3,Plate:MR028",0.0861 µM
same,potency estimated from few doses,"[1]; compound concentrations:100 nM and 1000 nM (sheet 'Lestaurtinib' of Supplementary Table 1),run:Lestaurtinib_02795_R1,Plate:MR022",0.0895 µM
same,potency estimated from few doses,"[1]; compound concentrations:100 nM and 1000 nM (sheet 'Lestaurtinib' of Supplementary Table 1),run:Lestaurtinib_02795_R2,Plate:MR022",0.0802 µM
same,potency estimated from few doses,"[1]; compound concentrations:100 nM and 1000 nM (sheet 'Lestaurtinib' of Supplementary Table 1),run:Lestaurtinib_02795_R3,Plate:MR022",0.211 µM
same,potency estimated from few doses,"[1]; compound concentrations:100 nM and 1000 nM (sheet 'Lestaurtinib' of Supplementary Table 1),run:Lestaurtinib_02802_R1,Plate:MR029",0.0843 µM
same,potency estimated from few doses,"[1]; compound concentrations:100 nM and 1000 nM (sheet 'Lestaurtinib' of Supplementary Table 1),run:Lestaurtinib_02802_R2,Plate:MR029",0.0916 µM
same,potency estimated from few doses,"[1]; compound concentrations:100 nM and 1000 nM (sheet 'Lestaurtinib' of Supplementary Table 1),run:Lestaurtinib_02802_R3,Plate:MR029",0.0916 µM
same,potency estimated from few doses,"[1]; compound concentrations:100 nM and 1000 nM (sheet 'Lestaurtinib' of Supplementary Table 1),run:Lestaurtinib_02896_R1,Plate:MR030",0.0737 µM
same,potency estimated from few doses,"[1]; compound concentrations:100 nM and 1000 nM (sheet 'Lestaurtinib' of Supplementary Table 1),run:Lestaurtinib_02896_R2,Plate:MR030",0.07 µM
same,potency estimated from few doses,"[1]; compound concentrations:100 nM and 1000 nM (sheet 'Lestaurtinib' of Supplementary Table 1),run:Lestaurtinib_02896_R3,Plate:MR030",0.0667 µM
same,potency estimated from few doses,"[1]; compound concentrations:100 nM and 1000 nM (sheet 'Lestaurtinib' of Supplementary Table 1),run:Lestaurtinib_03172_R2,Plate:MR031",0.0835 µM
same,potency estimated from few doses,"[1]; compound concentrations:100 nM and 1000 nM (sheet 'Lestaurtinib' of Supplementary Table 1),run:Lestaurtinib_03172_R3,Plate:MR031",0.0943 µM
same,potency estimated from few doses,"[1]; compound concentrations:100 nM and 1000 nM (sheet 'Lestaurtinib' of Supplementary Table 1),run:Lestaurtinib_03260_R3,Plate:MR033",0.0679 µM
same,potency estimated from few doses,"[2]; compound concentrations:100 nM and 1000 nM (sheet 'Lestaurtinib' of Supplementary Table 1),run:Lestaurtinib_02339_R1,Plate:MR001",0.0979 µM
same,potency estimated from few doses,"[2]; compound concentrations:100 nM and 1000 nM (sheet 'Lestaurtinib' of Supplementary Table 1),run:Lestaurtinib_02339_R2,Plate:MR001",0.0658 µM
same,potency estimated from few doses,"[2]; compound concentrations:100 nM and 1000 nM (sheet 'Lestaurtinib' of Supplementary Table 1),run:Lestaurtinib_02339_R3,Plate:MR001",0.047 µM
same,potency estimated from few doses,"[2]; compound concentrations:100 nM and 1000 nM (sheet 'Lestaurtinib' of Supplementary Table 1),run:Lestaurtinib_02364_R1,Plate:MR002",0.0752 µM
same,potency estimated from few doses,"[2]; compound concentrations:100 nM and 1000 nM (sheet 'Lestaurtinib' of Supplementary Table 1),run:Lestaurtinib_02364_R2,Plate:MR002",0.0582 µM
same,potency estimated from few doses,"[2]; compound concentrations:100 nM and 1000 nM (sheet 'Lestaurtinib' of Supplementary Table 1),run:Lestaurtinib_02367_R1,Plate:MR003",0.0834 µM
same,potency estimated from few doses,"[2]; compound concentrations:100 nM and 1000 nM (sheet 'Lestaurtinib' of Supplementary Table 1),run:Lestaurtinib_02367_R3,Plate:MR003",0.0761 µM
same,potency estimated from few doses,"[2]; compound concentrations:100 nM and 1000 nM (sheet 'Lestaurtinib' of Supplementary Table 1),run:Lestaurtinib_02381_R1,Plate:MR004",0.0442 µM
same,potency estimated from few doses,"[2]; compound concentrations:100 nM and 1000 nM (sheet 'Lestaurtinib' of Supplementary Table 1),run:Lestaurtinib_02381_R2,Plate:MR004",0.058 µM
same,potency estimated from few doses,"[2]; compound concentrations:100 nM and 1000 nM (sheet 'Lestaurtinib' of Supplementary Table 1),run:Lestaurtinib_02407_R1,Plate:MR005",0.0747 µM
same,potency estimated from few doses,"[2]; compound concentrations:100 nM and 1000 nM (sheet 'Lestaurtinib' of Supplementary Table 1),run:Lestaurtinib_02407_R3,Plate:MR005",0.0658 µM
